Assay outcomes (PubChem)
Cruzain Triton: blocks cruzain activity in presence of Triton detergent. P25779. purified cruzain, Z-FR-AMC fluorescence, 0.01% Triton. Potency, µM, without a hit: max response, negative = inhibition, actives largely listed as inhibitors. 0.43% of 200,000 active. AID 1478;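 note: plate controls were neutral wells for no effect and buffer without enzyme for full effect; nearly all actives have a fitted effect of over 40% in size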
Target sequence (P25779 123-467 limits assumed): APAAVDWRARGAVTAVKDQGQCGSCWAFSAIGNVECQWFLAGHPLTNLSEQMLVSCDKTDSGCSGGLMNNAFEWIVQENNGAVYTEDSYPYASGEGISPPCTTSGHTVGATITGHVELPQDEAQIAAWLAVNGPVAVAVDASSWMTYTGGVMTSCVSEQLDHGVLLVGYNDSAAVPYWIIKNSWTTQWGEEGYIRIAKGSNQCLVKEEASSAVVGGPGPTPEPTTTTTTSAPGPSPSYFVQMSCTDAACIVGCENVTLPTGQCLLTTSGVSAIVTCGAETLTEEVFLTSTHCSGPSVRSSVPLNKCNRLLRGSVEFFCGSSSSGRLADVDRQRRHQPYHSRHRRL
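Sodium acetate buffer (100 mM, pH 5.5) containing 5 mM DTT and 0.01% Triton X-100 hosted 1.5 nM cruzain and test compound for 15 min at room temperature. Cleavage of 2 uM Z-FR-AMC was then tracked by fluorescence.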
Cruzain noTriton: inhibitors of Trypanosoma cruzi cruzain without detergent; P25779; purified cruzain, Z-FR-AMC fluorescence, no detergent; Potency, µM, without a hit: max response, negative = inhibition, usual class: inhibitors; 2.3% of 200,000 active; AID 1476;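 note: plate controls were enzyme without inhibitor for no effect and buffer without enzyme for full effect; nearly all actives have a fitted effect of over 40% in size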
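Purified cruzain at 1.5 nM, pre-incubated 15 min with compound at room temperature in 100 mM sodium acetate pH 5.5, 5 mM DTT, 0.00005% Triton X-100. Reaction started with 2 uM Z-FR-AMC; AMC fluorescence increase over 60 s gives rate.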
Numbers without * were called inactive; u = inconclusive. Shown are actives, neighbours in structure and some others; about 2.4% of the full set was active somewhere. Calls come from the whole dose curve; as a rule, active = well fitted curve in the direction sought with a large enough effect; inconclusive = small, poorly fitted or top-dose-only effect, or another doubt; inactive = no such curve, though single readings can be large; an effect the other way counts as inactive or inconclusive. Potency is the fitted concentration of half-maximal effect.

SMILES	Cruzain Triton	Cruzain noTriton
O=C1CC(N2CCN(c3ccccc3Cl)CC2)C(=O)N1c1ccccc1 (stereo not drawn)	0.5%	10.4%
CCC(C)NC(=O)C1CCN(C(=O)c2ccc(-n3ccc4ccccc43)s2)CC1 (stereo not drawn)	-1.8%	16.9%
O=C(Nc1nc2c(Cl)cccc2s1)c1ccc(S(=O)(=O)N2CCc3ccccc32)cc1	-2.1%	3.16µM*
O=C(C#Cc1cccc([N+](=O)[O-])c1)c1ccccc1	8.91µM*	-21.2%
CCc1ccc(NC(=O)Cn2c(=O)n(CCC(=O)NCCc3ccc(OC)c(OC)c3)c(=O)c3ccccc32)cc1	0.7%	-14.5%
CC12C=C(/C=C/CCc3ccco3)C(C)(C1)[C@H](CCc1ccco1)CC2=O (stereo partly drawn)	-1.7%	-10.6%
CCCOc1ccc(C(=O)Nc2ccc(NC(=O)c3ccccc3)c(Br)c2)cc1	0.5%	6.3%
CCN1CCN(c2oc(/C=C/c3ccccc3OC)nc2C#N)CC1	-25.0%	31.6µM*
N#Cc1cccc(-n2c(-c3ccccc3)nnc2-c2ccccc2)c1C#N	-8.5%	u
CCCC1(c2ccccc2)NC(=O)N(CC(=O)Nc2sc(-c3ccccc3)cc2C(=O)OCC)C1=O (stereo not drawn)	1.4%	7.94µM*
Cn1cccc1C(=O)N1CCC2(CCN(C(=O)Nc3cccc(C#N)c3)CC2)CC1	-0.8%	-3.8%
O=C(CSc1nnc(-c2ccccc2)o1)n1c2c(c3ccccc31)CCCC2	-0.1%	25.1µM*
COCCCN=C1NN=C(c2cc(C)n(-c3ccccc3)c2C)CS1	-6.9%	-4.6%
Cc1ccc(NC(=O)Nc2cc3c(cc2N2CCCCC2)n(C)c(=O)n3C)cc1Cl	-4.8%	5.8%
COc1ccc(Cl)cc1-n1c(/C=C/c2cccc3ccccc23)nc2ccccc2c1=O	0.5%	31.6µM*
O=C(O)c1cc2ccc3ccccc3c2oc1=O	u	25.1µM*
Cc1ccc(C(=O)Nc2nc(-c3nnn(-c4cccc(Cl)c4C)c3C)ns2)cc1C	-1.5%	u
Cc1cc(C)c2[nH]c(=O)c(CN(Cc3cccs3)C(=S)NCc3ccco3)cc2c1	-3.3%	u
CC(/C=N/N1CCN(c2ccc(C)cc2)CC1)=C\c1ccccc1	-1.0%	-29.3%
Cc1ccc(Cl)cc1N1CCN(C(=O)CCC(=O)Nc2ccc3nc(N4CCC(C)CC4)cc(C)c3c2)CC1	-1.6%	9.2%
CC(=O)N[C@@H]1CONC1=O	-1.8%	3.7%
CCOC(=O)c1[nH]c2c(c1Cc1ccccc1OC)C(=O)CC(c1ccc(OC)cc1)C2 (stereo not drawn)	-2.7%	-3.1%
CCc1nnc(NC(=O)Nc2ccc(OC)cc2)s1	2.1%	8.6%
Cc1cc(=O)n(CC(=O)N2CCCc3ccccc32)c2c1c(C)nn2-c1cccc(F)c1	-3.5%	-9.3%
O=C(Nc1ccccc1-c1nnn(CC(=O)N2CCCc3ccccc32)n1)c1ccco1	0.2%	u
SMILES	Cruzain Triton	Cruzain noTriton
O=C(O)CSc1nnc(-c2cccs2)n1-c1ccc(Cl)cc1	-2.1%	-8.1%
O=C(N/N=C/c1cccc([N+](=O)[O-])c1)c1cc(-c2ccc3c4c(cccc24)CC3)n[nH]1	-5.0%	7.94µM*
CCn1c(CNC(=O)C23CC4CC(CC(C4)C2)C3)nnc1SCC(=O)Nc1ccc(C)cc1	1.1%	u
O=C(NCc1ccccc1)c1ccc2nc(-c3ccco3)c(-c3ccco3)nc2c1	u	7.94µM*
Cc1onc(-c2ccccc2Cl)c1C(=O)Nc1ccc2c(c1)OCO2	-2.0%	-0.8%
CCCCCOc1ccc(/C=C/C(=O)Nc2sc(C(C)=O)c(C)c2C(=O)OCC)cc1OC	-0.4%	-4.6%
COc1ccccc1NC(=O)C1=C(C)Nc2nc(SCc3ccccc3)nn2C1c1cccnc1 (stereo not drawn)	-0.5%	u
Oc1ccc(Br)cc1-c1cc(-c2ccc(Cl)cc2)n[nH]1	8.2%	31.6µM*
COC(=O)CCCCCN1C(=O)NC(CC2CC2)C(C(=O)OCc2ccccc2)=C1C (stereo not drawn)	-8.0%	1.1%
CC(OC(=O)c1nsc(Cl)c1Cl)C(=O)NC(C)(C)C (stereo not drawn)	1.4%	-2.6%
CCOC(=O)/C(C#N)=N/Nc1ccc(S(=O)(=O)N2CCc3ccccc32)cc1	-6.7%	25.1µM*
C[N+](C)(C)C(C1=CCCC1=O)c1ccccc1 (stereo not drawn)	1.4%	2.9%
COc1ccc(Cn2c(C3CC3)nc3ccc(NC(=O)c4ccco4)cc3c2=O)cc1	-4.8%	17.9%
CCNC(=S)N/N=C/c1cn(Cc2ccccc2F)c2ccccc12	-1.6%	u
CS(=O)(=O)N(CC(=O)N1CCN(c2ccccc2F)CC1)c1cccc(C(F)(F)F)c1	-1.6%	u
CC(/C=N\N1CCN(c2ccc(Cl)cc2)CC1)=C\c1ccccc1	-6.3%	7.94µM*
CC(/C=N/NC(=O)c1cc(-c2ccccc2)nc2ccccc12)=C\c1ccco1	-9.4%	u
CN(C)CCNC(=O)c1cc2c(=O)n(C)c3ccccc3c2n1C	25.1µM*	u
COc1cc(OC)c(OC)cc1/C=N/NC(=O)C[n+]1ccccc1	-4.7%	-12.6%
Cc1ccc(N2C(=O)CC(Sc3nc(-c4ccccc4)c4cc(Cl)ccc4n3)C2=O)c(C)c1 (stereo not drawn)	-8.1%	15.8µM*
CCS(=O)(=O)N1Cc2ccccc2CC1C(=O)Nc1ccc(C)cc1 (stereo not drawn)	-2.6%	u
CC(NC(=O)CCCn1c(=O)c2cccn2c2cccnc21)c1ccccc1 (stereo not drawn)	-2.7%	-1.0%
O=C(c1ccc2c(c1)N(Cc1ccc(Cl)cc1)C(=O)c1ccccc1S2(=O)=O)N1CCC(Cc2ccccc2)CC1	-2.6%	12.6µM*
O=C(COC(=O)/C=C/c1cccs1)Nc1nc(-c2ccccc2)cs1	-4.5%	u
CCCCOc1ccc(/C=C/C(=O)Nc2ccc([N+](=O)[O-])cc2C)cc1	-1.0%	25.1µM*
SMILES	Cruzain Triton	Cruzain noTriton
COc1ccc(/C=N/NC(=S)Nc2ccccc2)cc1COc1ccccc1F	-3.8%	12.6µM*
O=C(Cn1nc2c(cc1=O)CCCC2)NCc1ccccc1Cl	-0.7%	2.9%
O=C(Cn1ncc2c3ccccc3n(Cc3cccc(Cl)c3)c2c1=O)NC1CCCCCC1	-7.6%	u
Cc1cccc(-c2nnc(SCC(=O)Nc3ccc(C)c(C)c3)o2)c1	-0.7%	-10.9%
Cc1ccc(Cl)cc1-n1nnc(-c2nsc(NC(=O)c3ccccc3Cl)n2)c1C	-4.9%	3.16µM*
Cc1ccc2c(c1)c1c3n2CCN(C(=O)CN2CCN(C)CC2)C3CCC1 (stereo not drawn)	-3.4%	-9.6%
Cc1cccc(NS(=O)(=O)c2ccc3c(c2)Cc2cc(S(=O)(=O)Nc4cccc(C)c4C)ccc2-3)c1C	0.6%	3.98µM*
CCOc1ccccc1C(=O)Nc1ccc(S(=O)(=O)N(Cc2ccccc2)c2ccccc2)cc1	4.2%	27.9%
Cc1nc2cc(C(=O)OCC(=O)NC34CC5CC(CC(C5)C3)C4)ccc2n1-c1ccccc1	-6.5%	-10.4%
Cc1ccc(C)c(NC(=O)c2cc3c([nH]c4ccccc43)c(C)n2)c1	7.8%	7.94µM*
COc1ccc(/C(=C\C(=O)O)c2nccc3cc(OC)c(OC)cc23)cc1OC	-0.9%	-5.4%
Cc1ccc(CNC(=O)C2CCN(S(=O)(=O)c3cn(C)cn3)CC2)cc1	2.0%	-6.0%
COc1ccc(COc2cc(-c3cccc(OC)c3)nc3ccc(NC(=O)c4ccc(OC)cc4)cc23)cc1	2.2%	7.94µM*
CNC(=S)N/N=C/c1cn(Cc2c(F)cccc2Cl)c2ccccc12	-6.4%	31.6µM*
O=S(=O)(Nc1cccc(Cl)c1)c1ccc2[nH]c3c(c2c1)CCCCCC3	4.3%	-27.1%
Cc1nc2cc(C(=O)OCC(=O)Nc3cccc(Cl)c3)ccc2n1-c1ccccc1	-7.3%	25.1µM*
